Data from PubChem BioAssay AID504773 (Broad Institute, 2011).
Potency and affinity values are given separately. Unmarked numbers belong to inactive results.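 Rule for the calls: active = polarization signal falls with dose and the fitted half-maximal concentration is at or below ten times the sample's top valid dose; inconclusive = flat curve at 30 to 70% inhibition, or poor fit; inactive = signal rises, flat within 30%, or potency beyond limit.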

Biological target: Golgi-associated PDZ and coiled-coil motif-containing protein (Homo sapiens) (UniProt Q9HD26)
Test: potency against CAL PDZ-peptide interaction – biochemical, fluorescence polarization, Cerulean-tagged CAL PDZ, cherry-picks, dose response (AID 504773);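 note: 0% = DMSO neutral wells and -100% = excess unlabeled competitor peptide wells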
Details: CAL PDZ-peptide binding, 1 h; series mostly up to 50 µM; activity change, negative = inhibition: at the top concentration

Row | SMILES | activity change, negative = inhibition
1 | FC(F)(F)Oc1ccc(NC(=S)NCCCN2CCOCC2)cc1 | -72.2%
2 | CCOC(=O)C1(CCOc2ccccc2)CCN(CC(O)CO)CC1 (configuration not stated) | -21.3%
3 | CCN(CC)S(=O)(=O)c1cc(C(=O)Oc2ccccc2OC)ccc1OC | 14.1%
4 | Cc1cccc(N(Cc2cc(=O)[nH]c3ccccc23)C(=O)C(C)C)c1 | 31.4%
5 | CCCc1cc2c(cc1NC(=O)c1ccco1)OCO2 | -11.7%
6 | O=C(CSc1nc2c(sc3ccccc32)c(=O)n1Cc1ccccc1)NCC1CCCO1 (configuration not stated) | 13.4%
7 | Cc1cc(=O)n2c3ccccc3n(CC(O)CN3CCN(CCO)CC3)c2c1C#N (configuration not stated) | -14.9%
8 | CC(=O)N1N=C(c2ccccc2)CC1c1ccccc1 (configuration not stated) | -9.8%
9 | CCc1noc(C)c1C(=O)N1CCCC(CCC(=O)NCc2ccc(F)c(F)c2)C1 (configuration not stated) | 0.002%
10 | CC(C)(C)c1nn(-c2ccccc2)c2[nH]c(=O)c(C=O)cc12 | -49.3%
11 | O=C(c1ccccc1)C(CCc1ccccn1)CCc1ccccn1 | -15.5%
12 | CSc1ccccc1NC(=O)C1CC(c2c(F)cccc2Cl)=NO1 (configuration not stated) | -8.91%
13 | CCc1nc(SCC(=O)c2ccccc2)c2c(=O)n(C)c(=O)n(C)c2n1 | 13.2%
14 | Cc1cc(Cl)c(Cl)cc1S(=O)(=O)NCCCn1ccnc1 | 24.4%
15 | CC1CCC(NS(=O)(=O)c2ccc3c(c2)n(C)c(=O)c(=O)n3C)CC1 (configuration not stated) | 13.3%
16 | COc1ccc(OC)c(NC(=O)c2ccc(OC3CSC3)cc2)c1 | 7.43%
17 | Cc1nn(C)cc1CN(C)C(=O)c1nn2c(c1Br)NC(c1cccs1)CC2C(F)(F)F (configuration not stated) | 23.8%
18 | O=C(NCC1CCCO1)c1cn(-c2ccccc2)nc1-c1ccc(F)cc1 (configuration not stated) | 14.8%
19 | CCN(CCCn1c(=S)[nH]c2ccc(N3CCOCC3)cc2c1=O)c1ccccc1 | 8.28%

Row | SMILES | activity change, negative = inhibition
20 | CCC(=O)c1cn(CC(=O)Nc2cccc(C)c2C)c2ccccc12 | 15.6%
21 | O=C(COc1ccc(Cl)cc1Cl)Nc1nnc(C2=COCCO2)o1 | 0.72%
22 | O=C(N/N=C/c1ccc(OCc2ccccc2)cc1)c1ccc(O)cc1 | 12%
23 | Cc1ccc(S(=O)(=O)N2CCN(C(=O)c3ccccn3)CC2)cc1 | 13.7%
24 | COc1ccc(CC(=O)NNC(=O)CCc2ccccc2)cc1OC | -5.54%
25 | COC(=O)c1ccc(CNC(=O)COC(=O)c2cc(Cl)nc(Cl)c2)cc1 | -30%
26 | CCN(CC)CCn1c(SCC(=O)NCc2ccccc2)nc2c(sc3ccccc32)c1=O | 7.36%
27 | CN(CC1CCCO1)S(=O)(=O)c1ccc(C(=O)Nc2ccc([N+](=O)[O-])cc2)cc1 (configuration not stated) | 22.9%
28 | Cc1ccnc(SCC(=O)N2CCC(C(N)=O)CC2)n1 | -6.75%
29 | N#C/C(=C\c1c[nH]c2ccccc12)C(=O)NC1CC1 | -24%
30 | COC(=O)CN1C(=O)C(O)=C(C(C)=O)C1c1ccc([N+](=O)[O-])cc1 (configuration not stated) | 15.1%
31 | Cc1cccc(N=Nc2c(O)[nH]c3ccc(F)cc23)c1 | -79.4%
32 | Cc1ccc(CN(Cc2cccnc2)C(=S)Nc2cccc(Cl)c2C)cc1 | 3.3%
33 | CN(C(=O)CC1C(=O)NCCN1CC(c1ccccc1)c1ccccc1)C(C1CC1)C1CC1 (configuration not stated) | -16%
34 | c1ccc(C2Nc3ccccc3Oc3ccccc32)cc1 (configuration not stated) | 29.6%
35 | Cc1ccc(Cl)c2c(N=Nc3ccccc3)c(O)[nH]c12 | 19%
36 | CCOC(=O)c1nc(NCCc2ccccc2)sc1C | 8.59%
37 | CC(=Nc1ccccc1O)c1sc2ccccc2c1O | -12.3%
